Experimental data from PubChem BioAssay AID1159580 (chemical genetic matrix, 2015).
Several values for one entry are separate records, joined by “and”; a condition that tells them apart may be missing. Identical values can stand only once. About 2,000 (36%) of roughly 5,500 compounds were called active. Another 18% or so got no clear call; they are omitted. Cut-off read from the data, not from the text of the source: active = normalized growth mostly below about 0.91 (no sharp cut-off); inconclusive = no clear call, values can overlap the other calls; inactive = mostly above about 0.92. The list shows a part of the results.

Test: chemical genetic growth profiling, strain panel (AID 1159580);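 note: tested at 20 µM; growth read once vehicle control cultures reached saturation at 30 °C; 1 = growth at the plate median or of vehicle wells; lower values mean less growth of the strain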
Conditions: S. cerevisiae deletion strains, growth OD

Measured: normalized growth

C[C@@H]1C(=O)OC2[C@H](O)C34[C@@H]5OC(=O)[C@@]3(O[C@@H]3OC(=O)[C@H](O)[C@@]34[C@H](C(C)(C)C)[C@H]5O)[C@]21O (stereo partly drawn)
inactive: locus YAL013W, strain DEP1, hits give low values 0.998 | locus YAL021C, strain ccr4, hits give low values 0.952 | locus YAL026C, strain drs2, hits give low values 0.978 | locus YAL030W, strain snc1, hits give low values 0.973 | locus YBL061C, strain skt5, hits give low values 0.975 | locus YBR009C, strain hhf1, hits give low values 0.959 | locus YBR021W, strain FUR4, hits give low values 0.983 | locus YBR023C, strain chs3, hits give low values 0.986 | locus YBR171W, strain sec66, hits give low values 0.974 | locus YBR229C, strain ROT2, hits give low values 1 | locus YBR231C, strain swc5, hits give low values 0.976 | locus YBR279W, strain paf1, hits give low values 0.98 | locus YCL011C, strain gbp2, hits give low values 0.972 | locus YCL016C, strain dcc1, hits give low values 0.975 | locus YCL029C, strain bik1, hits give low values 1.02 | locus YCL061C, strain MRC1, hits give low values 0.96 | locus YCL069W, strain vba3, hits give low values 0.976 | locus YCR088W, strain abp1, hits give low values 0.983 | locus YDL005C, strain med2, hits give low values 0.964 | locus YDL035C, strain GPR1, hits give low values 1 | locus YDL040C, strain nat1, hits give low values 0.975 | locus YDL074C, strain BRE1, hits give low values 0.999 | locus YDL101C, strain DUN1, hits give low values 1.01 | locus YDL134C, strain PPH21, hits give low values 0.999 | locus YDL185W, strain tfp1, hits give low values 1.02 | locus YDL192W, strain arf1, hits give low values 1.01 | locus YDR001C, strain nth1, hits give low values 0.973 | locus YDR069C, strain doa4, hits give low values 0.983 | locus YDR101C, strain arx1, hits give low values 1.01 | locus YDR137W, strain rgp1, hits give low values 0.935 | locus YDR159W, strain sac3, hits give low values 0.946 | locus YDR162C, strain NBP2, hits give low values 0.987 | locus YDR195W, strain ref2 0.942 | locus YDR297W, strain sur2, hits give low values 0.97 | locus YDR318W, strain mcm21, hits give low values 1.01 | locus YDR334W, strain swr1, hits give low values 0.976 | locus YDR335W, strain msn5, hits give low values 0.965 | locus YDR388W, hits give low values 1.01 | locus YDR392W, strain spt3, hits give low values 0.949 | locus YDR502C, strain sam2, hits give low values 1.03 | locus YEL003W, strain gim4, hits give low values 0.961 | locus YEL037C, strain rad23, hits give low values 0.976 | locus YEL061C, strain CIN8 (second series), hits give low values 0.965 | locus YEL061C, strain CIN8, hits give low values 0.992 | locus YER015W, strain faa2, hits give low values 0.989 | locus YER016W, strain bim1, hits give low values 0.975 | locus YER110C, hits give low values 1.01 | locus YER111C, strain swi4, hits give low values 0.964 | locus YER155C, strain BEM2 (second series), hits give low values 1.02 | locus YER155C, strain BEM2, hits give low values 1 | locus YER167W, strain BCK2, hits give low values 0.996 | locus YFR010W, strain ubp6, hits give low values 0.985 | locus YGL078C, strain dbp3, hits give low values 1.01 | locus YGL086W, strain mad1, hits give low values 1.03 | locus YGL167C, strain pmr1, hits give low values 0.972 | locus YGL173C, strain kem1, hits give low values 0.953 | locus YGL227W, strain vid30, hits give low values 0.955 | locus YGL240W, strain doc1, hits give low values 0.981 | locus YGL248W, strain PDE1, hits give low values 1.01 | locus YGL253W, strain hxk2, hits give low values 0.974 | locus YGR078C, strain PAC10, hits give low values 1 | locus YGR135W, strain pre9, hits give low values 1.02 | locus YGR252W, strain gcn5, hits give low values 1.01 | locus YHR013C, strain ard1, hits give low values 0.957 | locus YHR027C, strain rpn1, hits give low values 0.987 | locus YHR030C, strain SLT2, hits give low values 1 and 1.05 | locus YHR079C, strain IRE1 (second series), hits give low values 1.02 | locus YHR079C, strain IRE1, hits give low values 1.03 | locus YHR094C, strain hxt1, hits give low values 1.01 | locus YHR129C, strain ARP1, hits give low values 1 | locus YHR142W, strain chs7, hits give low values 0.956 | locus YHR200W, strain rpn10, hits give low values 1.01 | locus YIL066C, strain RNR3, hits give low values 1 | locus YIL073C, strain SPO22, hits give low values 1.06 | locus YIL125W, strain kgd1, hits give low values 1.01 | locus YIR030C, strain dcg1, hits give low values 1.02 | locus YJL092W, strain hpr5, hits give low values 0.975 | locus YJL095W, strain BCK1 (second series), hits give low values 0.955 | locus YJL095W, strain BCK1, hits give low values 0.992 and 1.03 | locus YJL115W, strain asf1, hits give low values 0.956 | locus YJL129C, strain trk1, hits give low values 0.974 | locus YJL134W, strain LCB3, hits give low values 1 | locus YJL154C, strain vps35, hits give low values 0.977 | locus YJL164C, strain tpk1, hits give low values 0.969 | locus YJL166W, strain qcr8, hits give low values 0.992 | locus YJL168C, strain set2, hits give low values 1.01 | locus YJL187C, strain SWE1 (second series), hits give low values 1.01 | locus YJR043C, strain POL32, hits give low values 0.994
